Consider 19 molecules from PubChem BioAssay (NCATS).

Inconclusive results are not listed. A number with no mark means an inactive call. Active and inactive are the calls of the source. The call rests on the fitted dose curve; in most records, active means well fitted curve in the direction sought with a large enough effect; inconclusive means small, poorly fitted or top-dose-only effect, or another doubt; inactive means no such curve, though single readings can be large; an effect the other way counts as inactive or inconclusive.

A short description of test [1]: qHTS of pediatric cancer cell lines to identify multiple opportunities for drug repurposing: Primary screen for BT-12 cells (AID 1347101). Further: nearly all actives have a fitted effect of over 25% in size. Further: potency means the concentration at half of the fitted maximal effect. An outline of the steps:
(§1)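 Cells (500-1,000/well) rested 5 h, then received compounds for 48 h; metabolically active cells were measured by CellTiter-Glo luminescence. Final concentrations spanned up to 46 µM (MIPE, 11-point) or 0.59 nM-46 µM (NPC, 8-point) in primary screens, 11-point in follow-ups.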
(In qHTS, concentration-response curves come from the screen itself.)

Test [2] can be described thus: qHTS of pediatric cancer cell lines to identify multiple opportunities for drug repurposing: Primary screen for Rh18 cells (AID 1347102). Further: nearly all actives have a fitted effect of over 65% in size. An outline of the steps:
as §1

Test [3] is described as follows: qHTS of pediatric cancer cell lines to identify multiple opportunities for drug repurposing: Primary screen for RD cells (AID 1347104). Further: nearly all actives have a fitted effect of over 55% in size. Further: potency means the concentration at half of the fitted maximal effect. An outline of the steps:
(§2)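 Quantitative HTS format: each compound titrated (MIPE 11 points from 0.78 nM, NPC 8 points from 0.59 nM) onto cells plated 5 hours earlier. After 48 h at 37 degrees C, CellTiter-Glo luminescence was recorded.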

Test [4] in a line: qHTS of pediatric cancer cell lines to identify multiple opportunities for drug repurposing: Primary screen for MG 63 (6-TG R) cells (AID 1347105). Further: nearly all actives have a fitted effect of over 50% in size. Further: potency means the concentration at half of the fitted maximal effect. An outline of the steps:
as §2

Test [5] can be described thus: qHTS of pediatric cancer cell lines to identify multiple opportunities for drug repurposing: Primary screen for control Hh wild type fibroblast cells (AID 1347106). Further: nearly all actives have a fitted effect of over 55% in size. Further: potency means the concentration at half of the fitted maximal effect. An outline of the steps:
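Viability after 48 h compound treatment at 37C, 500-1,000 cells/well, read as ATP luminescence with CellTiter-Glo. Primary screens used 11-point (MIPE, 0.78 nM-46 µM) or 8-point (NPC, 0.59 nM-46 µM) final concentrations; follow-up screens used 11-point dilutions.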

A short description of test [6]: qHTS of pediatric cancer cell lines to identify multiple opportunities for drug repurposing: Primary screen for Rh30 cells (AID 1347107). Further: nearly all actives have a fitted effect of over 75% in size. Further: potency means the concentration at half of the fitted maximal effect. In a few lines:
as §1

The nature of test [7]: qHTS of pediatric cancer cell lines to identify multiple opportunities for drug repurposing: Primary screen for Rh41 cells (AID 1347108). Further: nearly all actives have a fitted effect of over 70% in size. Further: potency means the concentration at half of the fitted maximal effect. An outline of the steps:
as §2

Test [8] can be described thus: qHTS of pediatric cancer cell lines to identify multiple opportunities for drug repurposing: Confirmatory screen for NB1643 cells (AID 1347109). Further: potency means the concentration at half of the fitted maximal effect; nearly all actives have a fitted effect of over 45% in size. An outline of the steps:
as §1

Test [9] is described as follows: qHTS of pediatric cancer cell lines to identify multiple opportunities for drug repurposing: Confirmatory screen for A673 cells (AID 1347110).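 Further: potency means the concentration at half of the fitted maximal effect; cells exposed to compound for 48 h before the viability read; nearly all actives have a fitted effect of over 65% in size.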 As to conditions: A673 Ewing sarcoma cell viability. In a few lines:
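A673 cells at 500-1,000 cells/well were dosed 5 h after plating, in dilution series up to 46 uM final; primary runs used 8 or 11 points and confirmatory runs used 11 points. Viability was read by CellTiter-Glo luminescence after 48 h, against DMSO and 2.3 uM bortezomib controls.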

Test [10] can be described thus: qHTS of pediatric cancer cell lines to identify multiple opportunities for drug repurposing: Confirmatory screen for SK-N-MC cells (AID 1347111).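 Further: potency means the concentration at half of the fitted maximal effect; cells exposed to compound for 48 h before the readout; nearly all actives have a fitted effect of over 70% in size.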 As to conditions: SK-N-MC cell viability. In a few lines: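 Seed 500-1,000 cells/well; rest 5 h at 37 degrees C. Pin-transfer compounds, 11-point titration. Incubate 48 h. Add CellTiter-Glo, 15 min RT, read luminescence.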

A short description of test [11]: qHTS of pediatric cancer cell lines to identify multiple opportunities for drug repurposing: Confirmatory screen for DAOY cells (AID 1347114). Further: nearly all actives have a fitted effect of over 65% in size. Further: potency means the concentration at half of the fitted maximal effect. In a few lines: (§3)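 Viability measured as metabolically active cells via CellTiter-Glo luminescence following 48 hours of compound exposure, 11-point dilutions in confirmatory testing. 500-1,000 cells/well plated 5 hours before dosing; controls were DMSO and 2.3 µM bortezomib.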

Test [12] can be described thus: qHTS of pediatric cancer cell lines to identify multiple opportunities for drug repurposing: Confirmatory screen for NB-EBc1 cells (AID 1347115).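 Further: cells exposed to compound for 48 h before the viability read; nearly all actives have a fitted effect of over 45% in size.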 Further: potency means the concentration at half of the fitted maximal effect. In a few lines:
as §1

Test [13] is described as follows: qHTS of pediatric cancer cell lines to identify multiple opportunities for drug repurposing: Confirmatory screen for TC32 cells (AID 1347118).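 Further: potency means the concentration at half of the fitted maximal effect; cells exposed to compound for 48 h before the read; nearly all actives have a fitted effect of over 65% in size.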 The settings on record: TC32 Ewing sarcoma cells viability qHTS. In a few lines:
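Luminescent CellTiter-Glo read-out of metabolically active TC32 cells after 48 h compound exposure. Primary: MIPE 11-point, 0.78 nM–46 µM; NPC 8-point, 0.59 nM–46 µM. Confirmatory: 11-point dilutions.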

Test [14] can be described thus: qHTS of pediatric cancer cell lines to identify multiple opportunities for drug repurposing: Confirmatory screen for control Hh wild type fibroblast cells (AID 1347121). Further: nearly all actives have a fitted effect of over 70% in size. In a few lines: as §1
Test [15] can be described thus: qHTS of pediatric cancer cell lines to identify multiple opportunities for drug repurposing: Primary screen for OHS-50 cells (AID 1347103). Further: nearly all actives have a fitted effect of over 40% in size. An outline of the steps: as §1
The nature of test [16]: qHTS of pediatric cancer cell lines to identify multiple opportunities for drug repurposing: Confirmatory screen for BT-12 cells (AID 1347112). Further: potency means the concentration at half of the fitted maximal effect; nearly all actives have a fitted effect of over 55% in size. An outline of the steps: as §1
Test [17] can be described thus: qHTS of pediatric cancer cell lines to identify multiple opportunities for drug repurposing: Confirmatory screen for LAN-5 cells (AID 1347113). In a few lines: as §1
Test [18] can be described thus: qHTS of pediatric cancer cell lines to identify multiple opportunities for drug repurposing: Confirmatory screen for SJ-GBM2 cells (AID 1347116). Further: potency means the concentration at half of the fitted maximal effect; nearly all actives have a fitted effect of over 60% in size. In a few lines:
as §3

Test [19] is described as follows: qHTS of pediatric cancer cell lines to identify multiple opportunities for drug repurposing: Confirmatory screen for BT-37 cells (AID 1347117). Further: potency means the concentration at half of the fitted maximal effect; nearly all actives have a fitted effect of over 55% in size. The settings on record: BT-37 pediatric cancer cells, viability. In a few lines: as §1
Test [20] can be described thus: qHTS of pediatric cancer cell lines to identify multiple opportunities for drug repurposing: Confirmatory screen for MG 63 (6-TG R) cells (AID 1347119). An outline of the steps:
as §1

`CCOC(=O)c1ccccc1O`: the Potency result in [1], in [2], in test [3], in [4], in [5] and in test [6] was “inactive” throughout. Further, the Potency result in test [7], in test [11], in test [12] and in [14] was “inactive” in each case. Moreover, the Potency in [8] is 14700 nM (active); in test [9], 3290 nM (active); in test [10], 1650 nM (active); in test [13], 1470 nM (active).
For the molecule `O=C(OCc1ccccc1)c1ccccc1`, the Potency result in [1], in [2], in test [3], in test [4], in test [5] and in [6] was “inactive” in each case. Besides, in test [7], the Potency entry is “inactive”.
Take `CC(C(=O)O)c1ccc2c(c1)[nH]c1ccc(Cl)cc12` (centres undefined): the Potency entry in [1], in test [2], in test [3], in test [4], in test [5] and in test [6] was “inactive” in each case. Also, the Potency result in [7] is “inactive”.
For `Nc1c(CC(=O)O)cccc1C(=O)c1ccc(Br)cc1`, the Potency result in test [1], in test [2], in test [3], in [4], in test [5] and in test [6] was “inactive” in each case. The Potency result in [7] is “inactive”.
Consider `CCCCCCCCCCCCCCCC(=O)OC(C)C`, for which the Potency result in [1], in [2], in [3], in test [4], in test [5] and in test [6] was “inactive” each time. Besides, in [7], the Potency entry was “inactive”.
Regarding `O=C(/C=C/c1ccccc1)NCCO`, the Potency result in test [1], in test [2], in test [15], in test [3], in test [4] and in test [5] was “inactive” throughout. Moreover, the Potency entry in test [6] and in test [7] was “inactive” throughout.
With `O=C(O)c1cc(O)c(O)c(O)c1`, the Potency entry in [1], in [2], in test [15], in test [3], in [4] and in [5] was “inactive” in each case. Moreover, the Potency result in [6] and in test [7] was “inactive” in each case.
Consider `CCCCCCCC/C=C/C(=O)O`, for which the Potency result in test [1], in test [15], in test [3], in [4], in test [5] and in [6] was “inactive” throughout. Also, in test [7], the Potency entry is “inactive”.
For the molecule `Nc1cc(-c2ccncc2)c[nH]c1=O`, the Potency result in test [1], in test [15], in test [3], in test [4], in [5] and in test [6] was “inactive” throughout. For the same molecule, the Potency result in test [7] was “inactive”.
Turning to `CN1CCN(c2cc3c(nn2)Oc2ccccc2N3C)CC1`, the Potency entry in test [1], in test [3], in test [4], in [5], in test [6] and in [7] was “inactive” throughout.
Take `COC(=O)c1nc(Cl)c(Cl)nc1N`: the Potency in [1] is 2190 nM (active); in test [3], 5960 nM (active); in test [4], 8410 nM (active); in test [6], 21100 nM (active); in test [7], 3760 nM (active); in test [8], 3690 nM (active). Besides, the Potency in test [9] is 293 nM (active); in test [10], 1170 nM (active); in test [16], 2080 nM (active); in test [17], 3290 nM (active); in [11] it was 1650 nM (active); in [12], 16500 nM (active). The Potency is 2080 nM (active) in test [18], 1470 nM (active) in test [19], 2330 nM (active) in test [13] and 2930 nM (active) in test [20]. In addition, the Potency entry in test [5] is “inactive”.
On to `CC(N)C(=O)OC(C)(C)Cc1ccc(Cl)cc1` (centres undefined), for which the Potency result in test [1], in [3], in test [4], in test [5], in test [6] and in test [7] was “inactive” throughout.
With `O=C(CS)Nc1ccccc1`, the Potency entry in test [1], in [15], in test [4] and in test [6] was “inactive” each time. Moreover, the Potency is 16800 nM (active) in test [5] and 21100 nM (active) in [7].
As for `CC(C(=O)O)c1ccc(C(=O)c2cccs2)cc1` (centres undefined), the Potency entry in test [1], in [3], in test [4], in [5], in [6] and in test [7] was “inactive” each time.
On to `O=C(CCN1CCN(CCO)CC1)N1c2ccccc2Sc2ccc(C(F)(F)F)cc21`, for which the Potency result in test [1], in test [15], in test [3], in [4], in test [5] and in test [6] was “inactive” each time. Also, the Potency result in test [7] was “inactive”.
`COC(=O)Nc1nc2ccc(C(=O)C3CC3)cc2[nH]1`: the Potency in test [1] is 2190 nM (active); in [9], 1310 nM (active); in [10] it was 1040 nM (active); in test [16], 16500 nM (active); in test [19], 2330 nM (active); in test [13], 1170 nM (active). Besides, the Potency in test [20] was 1470 nM (active). Also, the Potency entry in test [2], in test [5], in test [6] and in test [14] was “inactive” each time.
As for `CC(=O)SCC(CC(=O)c1ccc(C)cc1)C(=O)O` (centres undefined), the Potency entry in test [1], in [3], in test [4], in test [5], in test [6] and in test [7] was “inactive” throughout.
Consider `O=C(O)Cc1ccc(-c2ccccc2)cc1`, for which the Potency entry in test [1], in test [3], in test [4], in test [5], in [6] and in [7] was “inactive” in each case.
As to `Cc1[nH]cnc1CN1CCc2c(c3ccccc3n2C)C1=O`, the Potency result in [1], in test [3], in [4], in [5], in test [6] and in [7] was “inactive” in each case.
